# In publication PMC5540273 (PLoS ONE, 2017):
# Several values for one entry are separate records, joined by “and”; a condition that tells them apart may be missing. Equal values may be shown once. Read-outs that look alike come from different tables or passages of the source.
# What was measured:
# Conditions in all cases: concentration: 1 μM, replicates: in singlicate, n = 1
# SGK = system: SGK
# SIK2 = system: SIK2
# SIK = system: SIK
# SLK = system: SLK
# SNARK = system: T1, SNARK
# T1 construct: gene NUAK2
# SNRK = system: SNRK
# SRC = system: SRC
# SRMS = system: SRMS
# SRPK1 = system: SRPK1
# SRPK2 = system: SRPK2
# SRPK3 = system: SRPK3
# STK16 = system: STK16
# STK33 = system: STK33
# STK35 = system: STK35
# STK36 = system: STK36
# STK39 = system: STK39
# SYK = system: SYK
# SgK110 = system: SgK110
# TAK1 = system: T2, TAK1
# T2 construct: gene MAP3K7
# TAOK1 = system: TAOK1
# 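Note: KINOMEscan kinase panel screen.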
structure (smiles),measurement,setting,value
Cn1ccc2ncnc(Oc3ccc(NC(=O)Nc4ccncc4)c(Cl)c3)c21,%Inh,SGK,0%
same,%Inh,SIK2,0%
same,%Inh,SIK,0%
same,%Inh,SLK,0%
same,%Inh,SNARK,0%
same,%Inh,SNRK,0%
same,%Inh,SRC,13%
same,%Inh,SRMS,0%
same,%Inh,SRPK1,0%
same,%Inh,SRPK2,0%
same,%Inh,SRPK3,0%
same,%Inh,STK16,10%
same,%Inh,STK33,0%
same,%Inh,STK35,0%
same,%Inh,STK36,5%
same,%Inh,STK39,100%
same,%Inh,SYK,3%
same,%Inh,SgK110,30%
same,%Inh,TAK1,0%
same,%Inh,TAOK1,0%
COc1ccc(COc2cc(-n3cnc4ccccc43)sc2C(N)=O)cc1 [GSK1024304],%Inh,SGK,0%
same,%Inh,SIK2,0%
same,%Inh,SIK,0%
same,%Inh,SLK,9%
same,%Inh,SNARK,2%
same,%Inh,SNRK,0%
same,%Inh,SRC,0%
same,%Inh,SRMS,0%
same,%Inh,SRPK1,29%
same,%Inh,SRPK2,0%
same,%Inh,SRPK3,17%
same,%Inh,STK16,0%
same,%Inh,STK33,13%
same,%Inh,STK35,0%
same,%Inh,STK36,0%
same,%Inh,STK39,0%
same,%Inh,SYK,26%
same,%Inh,SgK110,0%
same,%Inh,TAK1,0%
same,%Inh,TAOK1,0%
Cl.Cl.Cl.Fc1ccc(-c2ncn(C3CCNCC3)c2-c2ccnc(Nc3ccccc3)n2)cc1 [SB-238039],%Inh,SGK; 1 µM,41% and 0%
same,%Inh,SIK2; 1 µM,65% and 46%
same,%Inh,SIK; 1 µM,1% and 4%
same,%Inh,SLK; 1 µM,28% and 0%
same,%Inh,SNARK; 1 µM,9% and 0%
same,%Inh,SNRK; 1 µM,0% and 10%
same,%Inh,SRC; 1 µM,0% and 4%
same,%Inh,SRMS; 1 µM,29% and 0%
same,%Inh,SRPK1; 1 µM,7% and 0%
same,%Inh,SRPK2; 1 µM,7% and 0%
same,%Inh,SRPK3; 1 µM,11% and 26%
same,%Inh,STK16; 1 µM,5% and 0%
same,%Inh,STK33; 1 µM,0% and 12%
same,%Inh,STK35; 1 µM,2% and 0%
same,%Inh,STK36; 1 µM,97.9% and 93%
same,%Inh,STK39; 1 µM,18% and 0%
same,%Inh,SYK; 1 µM,8% and 3%
same,%Inh,SgK110; 1 µM,35% and 0%
same,%Inh,TAK1; 1 µM,24% and 46%
same,%Inh,TAOK1; 1 µM,88% and 57%
O=C(NCCNc1ccnc(Nc2ccc(F)cc2)n1)c1cc2ccccc2s1 [GSK1379874],%Inh,SGK,0%
same,%Inh,SIK2,0%
same,%Inh,SIK,0%
same,%Inh,SLK,17%
same,%Inh,SNARK,0%
same,%Inh,SNRK,0%
same,%Inh,SRC,0%
same,%Inh,SRMS,0%
same,%Inh,SRPK1,3%
same,%Inh,SRPK2,19%
same,%Inh,SRPK3,0%
same,%Inh,STK16,5%
same,%Inh,STK33,0%
same,%Inh,STK35,0%
same,%Inh,STK36,0%
same,%Inh,STK39,0%
same,%Inh,SYK,36%
same,%Inh,SgK110,0%
same,%Inh,TAK1,0%
same,%Inh,TAOK1,0%
CN(C(=O)c1ccc(-c2cc(-c3c[nH]nc3-c3ccccn3)ccn2)cc1)C1CCOCC1 [GW810083],%Inh,SGK,18%
same,%Inh,SIK2,0%
same,%Inh,SIK,0%
same,%Inh,SLK,0%
same,%Inh,SNARK,0%
same,%Inh,SNRK,0%
same,%Inh,SRC,0%
same,%Inh,SRMS,0%
same,%Inh,SRPK1,0%
same,%Inh,SRPK2,14%
same,%Inh,SRPK3,11%
same,%Inh,STK16,0%
same,%Inh,STK33,0%
same,%Inh,STK35,0%
same,%Inh,STK36,0%
same,%Inh,STK39,17%
same,%Inh,SYK,0%
same,%Inh,SgK110,0%
same,%Inh,TAK1,24%
same,%Inh,TAOK1,0%
O=C1Cc2cc(Nc3nc(NCc4cccc(S(=O)(=O)C(F)(F)F)c4)ncc3C(F)(F)F)ccc2N1,%Inh,SGK,10%
same,%Inh,SIK2,0%
same,%Inh,SIK,6%
same,%Inh,SLK,0%
same,%Inh,SNARK,0%
same,%Inh,SNRK,0%
same,%Inh,SRC,0%
same,%Inh,SRMS,0%
same,%Inh,SRPK1,0%
same,%Inh,SRPK2,6%
same,%Inh,SRPK3,6%
same,%Inh,STK16,0%
same,%Inh,STK33,7%
same,%Inh,STK35,3%
same,%Inh,STK36,0%
same,%Inh,STK39,5%
same,%Inh,SYK,6%
same,%Inh,SgK110,22%
same,%Inh,TAK1,5%
same,%Inh,TAOK1,0%
COc1cc2ncn(-c3cc(OCc4sccc4Cl)c(C(N)=O)s3)c2cc1OC [GSK448459],%Inh,SGK,0%
same,%Inh,SIK2,13%
same,%Inh,SIK,8%
same,%Inh,SLK,99%
same,%Inh,SNARK,80%
same,%Inh,SNRK,0%
same,%Inh,SRC,0%
same,%Inh,SRMS,0%
same,%Inh,SRPK1,88%
same,%Inh,SRPK2,0%
same,%Inh,SRPK3,3%
same,%Inh,STK16,21%
same,%Inh,STK33,0%
same,%Inh,STK35,0%
same,%Inh,STK36,0%
same,%Inh,STK39,0%
same,%Inh,SYK,23%
same,%Inh,SgK110,0%
same,%Inh,TAK1,0%
same,%Inh,TAOK1,0%
CC(C)(CN)c1nc(-c2ccc(Cl)c(O)c2)c(-c2ccncc2)[nH]1.O=C(O)C(F)(F)F [SB-477794],%Inh,SGK; 1 µM,23% and 3%
same,%Inh,SIK2; 1 µM,78% and 71%
same,%Inh,SIK; 1 µM,21% and 33%
same,%Inh,SLK,99.3%
same,%Inh,SNARK; 1 µM,0% and 7%
same,%Inh,SNRK; 1 µM,11% and 0%
same,%Inh,SRC,99.9%
same,%Inh,SRMS; 1 µM,0% and 15%
same,%Inh,SRPK1; 1 µM,17% and 42%
same,%Inh,SRPK2; 1 µM,26% and 74%
same,%Inh,SRPK3,0%
same,%Inh,STK16; 1 µM,18% and 0%
same,%Inh,STK33,52%
same,%Inh,STK35; 1 µM,59% and 62%
same,%Inh,STK36; 1 µM,86% and 87%
same,%Inh,STK39; 1 µM,42% and 20%
same,%Inh,SYK; 1 µM,13% and 28%
same,%Inh,SgK110,0%
same,%Inh,TAK1; 1 µM,62% and 75%
same,%Inh,TAOK1; 1 µM,2% and 16%
NS(=O)(=O)CCc1cccc(Nc2nccc(-c3c(-c4cccc(NC(=O)c5c(F)cccc5F)c4)nn4ccccc34)n2)c1 [GSK336735],%Inh,SGK,0%
same,%Inh,SIK2,37%
same,%Inh,SIK,94.7%
same,%Inh,SLK,97.7%
same,%Inh,SNARK,86%
same,%Inh,SNRK,0%
same,%Inh,SRC,97.8%
same,%Inh,SRMS,98.8%
same,%Inh,SRPK1,62%
same,%Inh,SRPK2,0%
same,%Inh,SRPK3,55%
same,%Inh,STK16,28%
same,%Inh,STK33,0%
same,%Inh,STK35,90.7%
same,%Inh,STK36,99.9%
same,%Inh,STK39,1%
same,%Inh,SYK,74%
same,%Inh,SgK110,0%
same,%Inh,TAK1,27%
same,%Inh,TAOK1,73%
CCc1nc(-c2cccc(C)c2)c(-c2ccnc(NCc3ccccc3)c2)s1,%Inh,SGK,2%
same,%Inh,SIK2,10%
same,%Inh,SIK,5%
same,%Inh,SLK,7%
same,%Inh,SNARK,0%
same,%Inh,SNRK,0%
same,%Inh,SRC,7%
same,%Inh,SRMS,1%
same,%Inh,SRPK1,1%
same,%Inh,SRPK2,0%
same,%Inh,SRPK3,0%
same,%Inh,STK16,19%
same,%Inh,STK33,0%
same,%Inh,STK35,0%
same,%Inh,STK36,0%
same,%Inh,STK39,0%
same,%Inh,SYK,0%
same,%Inh,SgK110,22%
same,%Inh,TAK1,0%
same,%Inh,TAOK1,0%
O=C(c1ccc(-c2cc(-c3c[nH]nc3-c3ccccn3)ccn2)cc1)N1CCOCC1 [GW812171],%Inh,SGK,2%
same,%Inh,SIK2,0%
same,%Inh,SIK,0%
same,%Inh,SLK,0%
same,%Inh,SNARK,16%
same,%Inh,SNRK,10%
same,%Inh,SRC,1%
same,%Inh,SRMS,28%
same,%Inh,SRPK1,0%
same,%Inh,SRPK2,0%
same,%Inh,SRPK3,4%
same,%Inh,STK16,0%
same,%Inh,STK33,0%
same,%Inh,STK35,0%
same,%Inh,STK36,2%
same,%Inh,STK39,18%
same,%Inh,SYK,0%
same,%Inh,SgK110,32%
same,%Inh,TAK1,10%
same,%Inh,TAOK1,0%
O=C(Nc1n[nH]c2cc(-c3cccc(F)c3)ccc12)C1CC1 [SB-735464],%Inh,SGK,13%
same,%Inh,SIK2,0%
same,%Inh,SIK,0%
same,%Inh,SLK,11%
same,%Inh,SNARK,0%
same,%Inh,SNRK,0%
same,%Inh,SRC,0%
same,%Inh,SRMS,18%
same,%Inh,SRPK1,36%
same,%Inh,SRPK2,4%
same,%Inh,SRPK3,37%
same,%Inh,STK16,5%
same,%Inh,STK33,0%
same,%Inh,STK35,12%
same,%Inh,STK36,16%
same,%Inh,STK39,0%
same,%Inh,SYK,4%
same,%Inh,SgK110,0%
same,%Inh,TAK1,6%
same,%Inh,TAOK1,40%
Cc1cccc(-c2nc(-c3ccc(S(C)(=O)=O)cc3)sc2-c2ccncc2)c1,%Inh,SGK,0%
same,%Inh,SIK2,0%
same,%Inh,SIK,12%
same,%Inh,SLK,26%
same,%Inh,SNARK,2%
same,%Inh,SNRK,17%
same,%Inh,SRC,8%
same,%Inh,SRMS,0%
same,%Inh,SRPK1,15%
same,%Inh,SRPK2,0%
same,%Inh,SRPK3,10%
same,%Inh,STK16,19%
same,%Inh,STK33,0%
same,%Inh,STK35,3%
same,%Inh,STK36,30%
same,%Inh,STK39,15%
same,%Inh,SYK,25%
same,%Inh,SgK110,2%
same,%Inh,TAK1,3%
same,%Inh,TAOK1,0%
O=c1cc(N2CCOCC2)nc2n(Cc3cccc(C(F)(F)F)c3)ccn12 [GSK2297543],%Inh,SGK,0%
same,%Inh,SIK2,0%
same,%Inh,SIK,0%
same,%Inh,SLK,18%
same,%Inh,SNARK,0%
same,%Inh,SNRK,0%
same,%Inh,SRC,0%
same,%Inh,SRMS,0%
same,%Inh,SRPK1,24%
same,%Inh,SRPK2,0%
same,%Inh,SRPK3,0%
same,%Inh,STK16,0%
same,%Inh,STK33,0%
same,%Inh,STK35,0%
same,%Inh,STK36,0%
same,%Inh,STK39,0%
same,%Inh,SYK,27%
same,%Inh,SgK110,0%
same,%Inh,TAK1,0%
same,%Inh,TAOK1,0%
Cc1ccc(C(=O)NCC(N)=O)cc1-n1c(C)cc(OCc2ccc(F)cc2F)c(Br)c1=O,%Inh,SGK,0%
same,%Inh,SIK2,0%
same,%Inh,SIK,6%
same,%Inh,SLK,24%
same,%Inh,SNARK,0%
same,%Inh,SNRK,15%
same,%Inh,SRC,16%
same,%Inh,SRMS,0%
same,%Inh,SRPK1,0%
same,%Inh,SRPK2,0%
same,%Inh,SRPK3,21%
same,%Inh,STK16,10%
same,%Inh,STK33,10%
same,%Inh,STK35,10%
same,%Inh,STK36,15%
same,%Inh,STK39,0%
same,%Inh,SYK,20%
same,%Inh,SgK110,0%
same,%Inh,TAK1,0%
same,%Inh,TAOK1,0%
